tested on: VDR:RXRa (NR concentration 270 nM, RXRa partner concentration 90 nM); assay: PBM binding z-score (relative to random genomic background probes); higher = stronger binding; sequences stand for … in GC…GCGATTGACAGCGTAGAATGAAGG
Method: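 Protein-binding microarray (Agilent 4x180K custom design, double-stranded 60-nt probes: 5' GC cap, 34-nt variable region, 24-nt constant primer region; full probe sequence given). Purified or IVT nuclear receptor:RXRα heterodimers (3:1 NR:RXRα, mostly 270:90 nM) or homodimers were incubated for 1 h in PBS with 2% milk and no ligand, then detected with Alexa488 antibodies. Fluorescence from o1-orientation probes (~5 replicates averaged) was converted to z-scores against 500 random hg19 background probes. Variable regions are seed direct-repeat (DR0–DR5) sites, all their single-nucleotide variants and half-site ablations.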

Sequence	PBM binding z-score
AGAATGAAGTTAAGATCAGGGAAACAGAATACAT	-0.31
CTCGAAAGGTCGCTTGAGGTGAGTATACGGATAA	3.4
CCAGACAGGTGAGAAGGTAACTCAACCTCGATTA	0.0485
CGTCCAAGGTCATAGGAGGTCAGTGATGACAGAT	6.43
ACTATTAGTTGACTTATGGCAACCGATACGACGC	0.458
GGAACGAGGGCATTCGAGTTGATACCATGGCGAT	3.67
CAAACTAGGTGAAGGTCAAAGTCGGTTTGTGCCA	3.79
CCTAGTTGGTCAGGAGGTCACACACCGGATATGA	4.06
GCGTCTGGGGCATCAGCAGGTTACCATAACTTAA	-0.165
ATCGAAAGGTCGAGGTGAGAATAGAGAAAGGGAA	2.37
TCTTGTAGATCAACAGGAGGATAAGAAAGATCGA	0.0724
CGCCCAAGGTCAAAGGTCAGTGAAGAGATGACGG	6.61
TGACCAAGGTGAAGGTCGTTGATCCCTCTGTAGA	1.43
ATATGTAGGTTAGCTGGGGTTATTCAGACTAGGC	3.2
TCTGGTAGGTCAACGATGGTCAGCTAATCTGCTA	2.2
TCTTGTAGATCAGCAGGTTAAGAATGCTGGCCAA	0.397
ACTATTAGTTTACTTAGGGCAACCGATACGACGC	0.639
ATCGAAAGGTCGACGAGGTTAGTATACACCGTTT	6.41
CTTCCAAGGTGAACAAGGTCGTTGATTACTATTC	6.21
CCGACTGGGGCAAAGGTTACAATACTCAGTACGA	1.71

Sequence	PBM binding z-score
ACTTACGGGTCAACGAGGTTATAACACGCGTATA	7.9
ACAGACAGGTGAGGAAGGTAACTCAGGCTATCAT	0.159
ACTATTAGTTGACTTAGGGCACCCGATACGACGC	0.0637
TAGCGTAGGTCATTCAGGGGCCAGTATAGAAAGC	3.37
ACAGACAGGTGATAAAGGTAACTCAGGCTATCAT	0.455
CCTACTGGGCCATTCAGAGGTCAGTGATCATATG	1.59
ACAGACAGGTGAGTGAAGGTAACCCAGCTGGACG	-0.336
GCTAGTTGGTCAGTAAAAGGCCACACACCGGTCG	-0.219
GTAGACAGGTGAAACGCAGGTAACTCAGGGTGGC	-0.214
CGTACTAGGTCATTGACAGGACAGTGAATAGTAA	2.09
CCTAACGGGTCACTCCAGGTTATAGCATCGGAGT	3.7
CGAACTAGGTCAAAGACAGTGAATCTCCGCACGC	1.36
TAGCCTAGGTCATTCGGGCCAGTATAGTGTCGGC	3.94
GCGACTGGGGCATAAGCAGGTTACCATAACTTAA	-0.0344
GCTAGCAGGCCATTTGGGTCACTCATTGACGGGC	0.798
CTCGAAAGGTCGTGCTAAGGTGAGTATACCAAAC	3.87
CAAACTAGGTCAAGAGGTCAAAGACCGCTTCCCG	5.93
TGGCCTAGGTCAGATCGGGCCAGTATACGCTATA	0.424
TTATATAGGTAAATGCTAGGTGAAAGTCCGATCT	0.639
CTACCAAGGTGAACAAGGTTGTTGATTACTATTC	4.05

— the supplement of paper PMC6555819
